Most compounds without a hit are left out; they make up all but 17% or so of the library.
TGFb inhibitor – blocks TGF-b signaling; HepG2 CAGA-GFP TGF-b/SMAD3 reporter, GFP fluorescence, 18 h; TGF-beta stimulated, 500 pg/mL final; Potency, µM (titrated, usually from 46.1 µM), without a hit: at the highest dose activity, negative = inhibition, usual class: inhibitors; actives 1.2% (n = 410,000); AID 588855; also: % is scaled to controls: 0 for no effect and ±100 for the full control effect; nearly all actives have a fitted effect of over 65% in size
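Inhibition was scored as loss of TGF-beta-induced (500 pg/mL final, 18 hours, 37 degrees C) GFP in HEPG2 cells carrying a CAGA-GFP reporter, in DMEM with 1% FBS. Well GFP was summed per cell; Activity was normalised to unstimulated and stimulated DMSO wells, then concentration-response fitting.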
DT40 TDP1 no CPT – qHTS for Inhibitors of human tyrosyl-DNA phosphodiesterase 1 (TDP1): qHTS in cells in absence of CPT | DT40 Tdp1-/- hTDP1 cells, no CPT, ATP luminescence, 48 h | Potency, µM (titrated, usually from 46.2 µM), for the others: at the top dose activity change, negative = growth inhibition, most hits filed as inhibitors | actives 15% (n = 420,000) | AID 686978, 2013; also: % is scaled to controls: 0 for no effect and ±100 for the full control effect; nearly all actives have a fitted effect of over 55% in size
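Compound effects on proliferation are scored in DT40 Tdp1-/-;hTDP1 cells in the absence of CPT. ATP levels (CellTiter-Glo luminescence) are recorded after a ≥48 hr, 37 °C incubation.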
HT1080-NT tox – kills 2HG-producing HT-1080-NT fibrosarcoma cells; HT-1080-NT fibrosarcoma viability, CellTiter-Glo ATP luminescence, 48 h; Potency, µM (doses to about 46.1 µM), for inactives: at the top dose activity, negative = less viability, actives largely listed as cytotoxic; actives 1.6% (n = 360,000); AID 686970;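 also: NT is the 2HG producing partner of a matched IDH1 knockdown line; 0% = DMSO-treated cells and -100% = media-only wells without cells; nearly all actives have a fitted effect of over 55% in size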
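HT-1080-NT; 750 cells/well; 5% FBS RPMI; 48 h compound, 37 degrees C; CellTiter-Glo luminescence; curve fitting and curve-class assignment.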
DT40 TDP1 CPT – growth inhibition of DT40 Tdp1-/-;hTDP1 cells with camptothecin (screen for TDP1 inhibitors); chicken DT40 Tdp1-/-;hTDP1 cells + 20 nM CPT, ATP luminescence, 48 h; Potency, µM (titrated, usually from 46.2 µM), for inactives: at the highest dose activity change, negative = growth inhibition, most hits filed as inhibitors; actives 12% (n = 420,000); also: % is scaled to controls: 0 for no effect and ±100 for the full control effect; nearly all actives have a fitted effect of over 55% in size
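Chicken DT40 Tdp1-/- cells complemented with human TDP1, 400 cells/well, exposed to compounds plus 20 nM camptothecin for at least 48 h at 37 C; viability read as ATP content by CellTiter-Glo luminescence.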
HT1080 IDH1KD tx – kills HT-1080 cells with IDH1 knockdown | HT-1080 IDH1 knockdown viability, ATP luminescence, 48 h | Potency, µM (highest dose often 46.1 µM), inactives show at the highest dose activity, negative = toxicity, hits mostly cytotoxic | actives 2% (n = 360,000);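 also: 0% = DMSO wells and -100% = cell-free medium wells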
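Assay cells: HT-1080 with IDH1 knockdown, 750 per well, RPMI/5% FBS. Exposure: 48 h at 37 °C following 2 h pre-incubation. Read: CellTiter-Glo luminescence; fitted concentration-response, curve class assigned.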
HepG2 viability – HepG2 cytotoxicity, counter-screen for TGF-b inhibitors; Potency, µM (titrated, usually from 46.1 µM), for inactives: at the highest dose activity change, negative = cytotoxicity, actives largely listed as cytotoxic; actives 0.76% (n = 410,000); HepG2 CAGA-GFP viability, ATP luminescence, 18 h
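HepG2 CAGA-GFP cells (1000/well, DMEM with 1% FBS) received compound, then TGF-beta at 500 pg/mL final, and were incubated 18 hours at 37 degrees C. Viability was read by CellTiter-Glo luminescence. Media-only wells were set as complete cell-killing and DMSO as no toxicity.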
* hit, by the source's call; ? = inconclusive; . = no result shown; [ ] = remark or other dose. Calls follow the shape of the dose curve; as a rule, active = well fitted curve in the direction sought with a large enough effect; inconclusive = small, poorly fitted or top-dose-only effect, or another doubt; inactive = no such curve, though single readings can be large; an effect the other way counts as inactive or inconclusive. Potency is read from the fitted curve at half-maximal effect.

SMILES | TGFb inhibitor | DT40 TDP1 no CPT | HT1080-NT tox | DT40 TDP1 CPT | HT1080 IDH1KD tx | HepG2 viability
CCOC(=O)c1sc(=S)n(C)c1NC(=O)c1ccccc1 | 2% | 21µM* | 2% | ? | 6% | -2%
CC1CCN(c2c(NCc3ccc(C(=O)N4CCc5ccccc54)cc3)c(=O)c2=O)CC1 | ? | 5.8µM* | 5.2µM* | 5.2µM* | 4.1µM* | 2%
CCCSc1ncc(Cl)c(C(=O)Nc2ccc(CC)cc2)n1 | . | -22% | . | 16% | . | -22%
CCOc1ccc(-c2nc(CCl)cs2)cc1OC | -20% | 13µM* | 13% | 10µM* | 11% | 4%
Cc1ncc(CO)c(/C=N/NC(=O)c2cc3c(s2)CCCC3)c1O | 7% | 7.3µM* | ? | 5.8µM* | 2.6µM* | -2%
COc1ccc(CNC(=O)Nc2ccc3c(c2)N(C)C(=O)c2ccccc2S3)cc1OC | ? | ? | . | ? | . | -43%
c1ccc(-c2nc(NCc3cccnc3)c3ccccc3n2)cc1 | -6% | -16% | -29% | 1% | ? | -33%
Cc1ncc2c(c1CNS(=O)(=O)N(C)C)CCN(C(=O)c1c(F)cccc1F)C2 | . | -10% | . | 6%[9.04 µM] | . | .
CC1(C)CC(=O)c2cnc(NC(=O)Cc3ccc(Cl)cc3)nc2C1 | 18% | 23µM* | 18% | ? | 30% | -2%
F[Si-2](F)(F)(F)(F)F | . | -26% | . | -9% | . | .
COc1ccc(Nc2cc(C(=O)NCCCN(C)Cc3ccccc3)c3ccccc3n2)c(OC)c1 | ? | 13µM* | . | 15µM* | . | -58%
CCCCCCn1c(NCC)nc2c1c(=O)n(C)c(=O)n2C | -23% | 2.6µM* | -23% | 6.5µM* | -18% | -3%
COc1cccc(CN2CCC(C(=O)NC(C)c3cccc4ccccc34)CC2)c1 (stereo unspecified) | 0% | 16µM* | ? | 23µM* | ? | -31%
Cc1ccc(NC(=O)c2ccc(Cl)c(S(=O)(=O)N3CCCCC3)c2)nc1 | -20% | -24% | 2% | -16% | -2% | -16%
COc1ccc(Nc2cc(C(=O)NCCCN3CCOCC3)c3ccccc3n2)cc1OC | -16% | ? | -2% | 29µM* | -3% | -24%
COc1ccc2nc(N3C(=O)CNC3=S)sc2c1 | ? | 7.3µM* | -1% | 7.3µM* | 0% | -61%
O=C(c1ccco1)N1CCN(c2ncnc3scc(-c4cccs4)c23)CC1 | -18% | 13µM* | 11µM* | 18µM* | 7.9µM* | -38%
COc1cccc(CNc2ccc3[nH]c(=O)[nH]c3c2)c1OCc1ccc(F)cc1 | -15% | ? | -28% | -5% | 1% | 5%
COc1ccc(Nc2nc3c(S(=O)(=O)c4ccccc4)nnn3c3ccc(Cl)cc23)cc1 | 0% | 9.2µM* | . | 6.5µM* | . | 6%
Cc1nnc(N2CCC(C(=O)NC(C)C)CC2)c2nn(-c3ccc(Cl)cc3)c(C)c12 | 16% | 17% | . | 8% | . | 2%
COc1ccccc1CNc1ncnc2onc(-c3ccc(Cl)cc3)c12 | -1% | 21µM* | . | ? | . | -22%
CC1CCCN(S(=O)(=O)c2ccc(S(=O)(=O)N3CCC4(CC3)OCCO4)cc2)C1 (stereo unspecified) | 0% | -24% | -1% | -4% | -1% | -7%
COc1cccc(CNS(=O)(=O)c2cc(Br)cc3c2N(C(C)=O)C(C)C3)c1 (stereo unspecified) | -23% | ? | 6% | -8% | 0% | -10%
COc1cc(NC(=O)Cn2cc(S(=O)(=O)N3CCC(C)CC3)c3ccccc3c2=O)cc(OC)c1OC | ? | ? | . | ? | . | -2%
Cc1ccc(NC(=O)/C=C/c2ccco2)nc1 | -12% | 0.0058µM* | 0.046µM* | 0.013µM* | 0.0058µM* | -3%
SMILES | TGFb inhibitor | DT40 TDP1 no CPT | HT1080-NT tox | DT40 TDP1 CPT | HT1080 IDH1KD tx | HepG2 viability
CC(C)(C)OC(=O)CNC(=O)c1nc[nH]c1C(=O)NCC(=O)OC(C)(C)C | 26% | ? | -2% | -25% | ? | -1%
CN(CC(=O)Nc1ccc(F)cc1)C(=O)CN1C(=O)c2ccccc2C1=O | -4% | 1% | -4% | 0% | 7% | -8%
COc1ccc(NC(=O)CSC2=Nc3ccccc3C3=NC(Cc4ccccc4)C(=O)N23)cc1Cl (stereo unspecified) | -1% | ? | . | 21µM* | . | 1%
CCOc1cc(C(=O)N/N=C/c2cn(-c3ccccc3)nc2-c2cc3ccccc3o2)cc(OCC)c1OCC | 4% | 13µM* | -4% | 23µM* | 11% | -17%
CCOC(=O)c1c(C)[nH]c(C)c1S(=O)(=O)N1CCCC(C(=O)NCc2cccc(C)c2)C1 (stereo unspecified) | -3% | -3% | . | -23% | . | -5%
O=C(NCc1cccnc1)c1cc(C2CCCCN2C(=O)CCCc2ccccc2)on1 (stereo unspecified) | -15% | ? | -4% | 29µM* | 0% | -16%
COC(=O)c1cccc(NC(=O)CSc2nc3cccnc3n2C)c1 | -11% | 16µM* | -17% | ? | -27% | 1%
CC(SCC(=O)Nc1ccc(S(=O)(=O)N2CCCCC2)cc1)C(=O)O (stereo unspecified) | 4% | -13% | 11% | -10% | 8% | 3%
COc1ccccc1NC(=O)c1nc(SCc2ccccc2F)ncc1Cl | 5% | -7% | . | ? | . | 4%
CCOc1ccc(NC(=O)CSc2ccc(-c3sc(-c4ccccc4)nc3C)nn2)cc1 | 2% | ? | . | -88% | . | 4%
CCCCOCCCNC(=O)C[C@@H]1C[C@@]2(C(=O)OCC)CCCC=C2N(CCc2ccc(OC)c(OC)c2)C1=O | . | ? | 0% | 21µM* | -8% | .
CC(C)NC(=O)c1ccc2c(c1)N(CC(=O)N1CCCCC1)C(=O)C(C)(C)O2 | 0% | -23% | 19% | -2% | -4% | -3%
COc1ccc(S(=O)(=O)N(C)CC(=O)N2CCN(Cc3ccccc3)CC2)cc1C | -24% | ? | -2%[9.24 µM] | ? | ? | -4%
COc1cccc(-n2c(=O)c3sc4ccccc4c3n(CC(=O)Nc3ccccc3OC)c2=O)c1 | ? | 15µM* | . | 9.2µM* | . | -18%
CC(C)N(C(=O)c1nn(C)c2c1CSc1ccccc1-2)C1CCCCC1 | -23% | 10µM* | ? | 21µM* | -22% | -1%
